Assay outcomes as filed in PubChem.
LGR2 inh = Drosophila LGR2 receptor signaling inhibition | HEK293 LGR2, CRE-luciferase, bursicon-stimulated, 4 h | inhibition, % at 9.99 µM | hit rate 0.35% among 380,000 | AID 720647;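 active means drop in luminescence signal, shown as inhibition above about 50% in the replicate tests, limit read from the data, passing the limit was not always enough; inconclusive means probably only some replicates passing the limit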;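 further: agonist challenge used bursicon conditioned medium at about half maximal strength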
EWS-Fli inh = EWS/Fli transcriptional activity inhibition. A673 NR0B1-luciferase reporter, viability-normalised. inhibition, % at 12.6 µM. hit rate 0.67% among 350,000. AID 651661;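 active means mean inhibition of at least 50% after viability correction, with every replicate also passing that limit; inconclusive means mean reaches 50% but only one of two replicates passes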;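 further: firefly luciferase signal divided by Alamar Blue viability fluorescence both relative to DMSO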
TWEAK Fn14 block = blocks TWEAK-Fn14 interaction in a reporter cell assay. TWEAK-stimulated Fn14 reporter cells, luciferase luminescence, 8 h. inhibition, % at 10 µM. hit rate 2% among 360,000. AID 1159606; in the data active means inhibition above about 50%
PAX8 reporter = inhibitors of PAX8 transcriptional activity in RMG-I cells | RMG-I TPO-luciferase reporter, SteadyGlo, 24 h | AID 652154 | inhibition, % at 12.6 µM | hit rate 1.2% among 360,000;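 active means mean replicate inhibition at least 60% with every replicate also reaching 60%; inconclusive means only one of the two criteria is met; inactive means mean below 60% and not all replicates reaching 60%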;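 further: luciferase light reporting Pax8 driven TPO promoter activity; plate controls were median of neutral control wells for no effect and mitoxantrone controls for full effect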
TROY signal inh = inhibitors of TROY-dependent NF-kB signaling. Q293 LMP1-TROYcd NF-kB luciferase reporter, 4 h. inhibition, % at 10 µM. hit rate 0.98% among 360,000;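 active means compounds whose plate-normalised and pattern-corrected inhibition of the luciferase reporter signal at the single screening dose is 50% or more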
An asterisk follows results filed as active; ? = inconclusive; . = no result given. A selection: hits, their analogues and other compounds. The true share with any hit is near 2.8%.

SMILES	LGR2 inh	EWS-Fli inh	TWEAK Fn14 block	PAX8 reporter	TROY signal inh
O=C(NCCc1c[nH]c2ccccc12)C1CCC(Cn2c(=S)[nH]c3ccccc3c2=O)CC1 (stereo unspecified)	.	.	62*	7	29
Cc1noc(C)c1NC(=O)Nc1ccc2c(c1)CC(=O)N([C@@H](C)CO)C[C@H](C)[C@@H](CN(C)Cc1ccc(C(F)(F)F)cc1)O2	-13	15	.	14	.
O=C(NCc1ccccc1)[C@@H]1[C@@H](CO)[C@@H]2Cn3c(cccc3=O)[C@@H]2N1C(=O)C1CC1	4	1	.	0	.
O=C(Nc1ccc(F)cc1)Nc1nnc(-c2ccncc2)s1	10	.	44	.	14
COCC(=O)N(C)C[C@@H]1Oc2cc(C#CCC3CCCC3)ccc2S(=O)(=O)N([C@H](C)CO)C[C@H]1C	5	-6	.	-23	.
O=[N+]([O-])c1cccc(S(=O)(=O)Nc2nc3ccccc3nc2Nc2cccc(S(=O)(=O)N3CCCCC3)c2)c1	34	22	86*	9	71*
COc1ccc(C(=O)NCCn2cc(SCC(=O)N3CCOCC3)c3ccccc32)cc1	-16	.	34	.	67*
CNC[C@@H]1Oc2cc(C#CC3CCCCC3)ccc2S(=O)(=O)N([C@@H](C)CO)C[C@@H]1C	34	56*	.	92*	.
COc1ccc(OC)c(-c2cc(-c3cccnc3)nc(N)c2C#N)c1	10	56*	10	21	-11
C[C@@H]1CN([C@@H](C)CO)C(=O)c2cc(NC(=O)Nc3ccc(C(F)(F)F)cc3)ccc2O[C@@H](C)CCCCO[C@@H]1CN(C)Cc1ccncc1	40	3	.	83*	.
COCc1cc(C)nc(SCC(=O)Nc2cccc(C)c2C)c1C#N	-2	8	10	.	17
COc1ccc(C(=O)/C=C/c2ccc(O)cc2)c(O)c1C/C=C(\C)CCC=C(C)C	.	26	-2	.	-17
C/C=C/c1ccc2c(c1)O[C@@H](CN(C)C(=O)NC1CCCC1)[C@H](C)CN([C@H](C)CO)S2(=O)=O	-8	-7	.	-4	.
CC(C)c1ccc2[nH]c(O)c(N=NC(=O)c3cccc(S(=O)(=O)N4CCCCC4)c3)c2c1	21	.	55*	.	27
COc1ccc(S(=O)(=O)Nc2ccc3c(c2)C(=O)N([C@@H](C)CO)C[C@@H](C)[C@H](CN(C)C(=O)Nc2ccc(C(F)(F)F)cc2)O3)cc1	20	-3	.	.	.
O=C1C(Cl)=C(NCCN2CCCCC2)C(=O)c2ccccc21	.	.	93*	.	54*
Cc1cccc(C(=O)n2c(=S)nc3ccccn32)c1	.	.	77*	.	43
c1ccc(N2CCN(c3nnnn3-c3ccccc3)CC2)cc1	.	.	-7	.	-4
CN1c2ccc(-c3ccc(C#N)cc3)cc2[C@@H]2[C@@H](CCN2S(=O)(=O)c2cccc(F)c2)[C@H]1CO	13	9	.	11	.
COCC(=O)Nc1ccc2c(c1)C(=O)N(C)[C@H]1CC[C@H](CC(=O)NCc3ccccc3F)O[C@H]1CO2	-3	2	.	0	.
C[C@@H]1CCCCO[C@H](CN(C)C(=O)c2ccncc2)[C@@H](C)CN([C@H](C)CO)C(=O)c2cc(NC(=O)Cc3ccccc3)ccc2O1	-5	0	.	-15	.
CC(/C=C1\SC(=O)N(CC(=O)Nc2ccc(O)cc2)C1=O)=C\c1ccccc1	17	12	23	87*	25
COc1cccc(C2NC(=S)NC3=C2CCc2ccccc23)c1 (stereo unspecified)	-13	-1	24	39	14
COc1cc(SC)ccc1C(=O)Nc1ccccc1	.	.	16	-205	-72
COc1ccc(Nc2ccc3c(c2)=NC2(CCCCC2)[N+]=3[O-])cc1	.	.	8	75*	-33
SMILES	LGR2 inh	EWS-Fli inh	TWEAK Fn14 block	PAX8 reporter	TROY signal inh
Cc1ccc(C2=NNC(=Nc3ccc(F)cc3)SC2)cc1	-99	-53	22	12	-12
COc1ccc(NC(=O)N2CCCCN3[C@@H](CO)[C@@H](c4ccc(C5=CCCC5)cc4)[C@@H]3C2)cc1	.	4	.	82*	.
C[C@H](CO)N1C[C@H](C)[C@H](CN(C)C(=O)Nc2ccccc2)Oc2ccc(NC(=O)Nc3ccc(C(F)(F)F)cc3)cc2C1=O	-17	0	.	74*	.
C[C@H]1CCCCO[C@@H](CN(C)Cc2ccccc2)[C@@H](C)CN([C@@H](C)CO)C(=O)c2cc(NS(=O)(=O)c3ccc(Cl)cc3)ccc2O1	6	5	.	75*	.
O=C(Nc1ccc(F)cc1)Nc1ccc2c(c1)[C@H]1C[C@@H](CC(=O)N3CCCCC3)O[C@@H](CO)[C@H]1O2	1	8	.	-1	.
CC(C)(O)c1cn([C@@H]2C[C@@H]3O[C@@H](CO)CC[C@@H]3O[C@@H]2CCc2ccc(-c3ccncc3)cc2)nn1	.	2	.	15	.
COc1ccc(CN(C(=O)CSc2nnc(-c3c[nH]c4ccccc34)o2)c2ccc(F)cc2)cc1OC	.	.	72*	81*	38
C[C@@H]1CN([C@H](C)CO)S(=O)(=O)c2ccc(C#Cc3ccncc3)cc2O[C@H]1CN(C)C(=O)C1CCCCC1	-5	15	.	78*	.
O=C1C=CC(=O)N1Cc1ccncc1	12	7	13	1	2
CN1CCN(C(=O)C[C@H]2C[C@H]3c4cc(NC(=O)Nc5ccccc5)ccc4O[C@H]3[C@H](CO)O2)CC1	-2	-11	.	1	.
Cc1ccc(C(=O)O/N=C(\N)c2ccccn2)c(C)c1	101*	77*	104*	.	87*
C#CCN(C[C@@H]1[C@@H](OC(=O)NCc2ccccc2F)[C@@H](OC(=O)NCc2ccccc2F)Cn2c(=O)ccc(=O)n21)S(=O)(=O)c1ccc(C)cc1	68*	43	107*	105*	61*
O=C(CCS(=O)(=O)c1ccccc1)Nc1nc2ccc(F)cc2s1	-1	7	17	107*	-25
C[C@@H]1CN([C@@H](C)CO)C(=O)c2cc(NC(=O)CCN3CCOCC3)ccc2O[C@H]1CN(C)Cc1ccccc1	12	15	.	-13	.
COc1cc(/C=C/C(=O)N2CCCN(C(=O)/C=C/c3cc(OC)c(OC)c(OC)c3)CC2)cc(OC)c1OC	4	.	-2	-8	3
CCOC(=O)N/N=C\c1ccc([N+](=O)[O-])s1	-3	11	-6	13	-24
COc1ccc2nc(C)cc(SCC(=O)Nc3c(C)cccc3C)c2c1	13	74*	4	-13	4
CCCNC(=O)N(C)C[C@@H]1Oc2ncc(-c3ccccc3F)cc2C(=O)N([C@@H](C)CO)C[C@@H]1C	5	-2	.	-6	.
NNC(=O)c1nn(-c2ccc(Cl)cc2)cc1O	1	-9	-12	72*	-17
Cc1nnc(N2C(=O)C(=O)/C(=C(\O)c3ccc4c(c3)CC(C)O4)C2c2ccccc2)s1 (stereo unspecified)	0	-10	35	3	57*
CCN(CC)S(=O)(=O)c1cccc(C(=O)Nc2nc3cc4c(cc3s2)OCCO4)c1	3	.	95*	.	61*
COc1ccc(CCNC(=O)COC(=O)C23CC4CC(CC(C4)C2)C3)cc1	-8	-18	14	-8	3
CC(=O)CSc1ccc(-c2nc3cc(C)c(C)cc3[nH]2)cn1	98*	69*	102*	69*	88*
C[C@@H]1CN([C@H](C)CO)C(=O)c2cccc(NC(=O)Nc3ccc4c(c3)OCO4)c2O[C@H]1CN(C)S(=O)(=O)c1ccc(F)cc1	6	-10	.	-12	.
C=CCN1C(=O)N(/C=C/C)c2cccc3cccc1c23	.	.	13	13	56*
COc1ccc(C(=O)Nc2ccc3c(c2)OC[C@@H](C)N(C(C)=O)C[C@H](C)[C@@H](OC)CN(C)C3=O)cc1	4	8	.	.	.
Cc1ccc(-c2cnc3c(Nc4cccc(OC(F)(F)C(F)F)c4)nccn23)cc1	0	-24	4	-8	-8
